# Source: PubChem BioAssay (NCI)
# The panel holds about 83,000 compounds, 20% with a hit somewhere; the sample as a whole holds those more often.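 How to read the values: 0–100, growth inhibition (40 = 60% inhibited); 0, no net growth; -100 to 0, cell death (-40 = 40% of starting cells died; -100 = all dead).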 A number with no mark means an inactive call. Activity calls are given as the source filed them. Rule for the calls: active = growth percent below 10; inactive = the rest.
# Test system: MALME-3M melanoma
# Assay: NCI-60 one-dose screen, 48 h (100 = growth as untreated, 0 = no growth, -100 = all killed)
# Conditions: 10 µM unless noted
row,Compound,growth
1,CC(=O)OC[C@@]1(C)C2CC[C@]3(C)C(CC=C4C5CC(C)(C)CC[C@]5(C(=O)Nc5cccc(C)c5)CC[C@]43C)[C@@]2(C)C[C@@H](OC(C)=O)[C@@H]1OC(C)=O (some centres undefined),61.3%
2,CCCCc1c(Nn2cnnn2)no[n+]1[O-],68.7%
3,CC(C)Sc1nc(NCCc2c[nH]c3ccccc23)c(C#N)c(-c2ccc(F)cc2)n1,80.6%
4,C=C1CCC2C3(C)COC(c4ccc(F)cc4)OC3CCC2(C)C1CC(O)C1=CCOC1=O (centres undefined),63.2%
5,NS(=O)(=O)c1ccc(N=Nc2c(O)n(CC(=O)Nc3ccccc3Cl)c3ccccc23)cc1,16%
6,Cc1ccccc1[C@H]1C(C(=O)c2ccc(Cl)cc2)C2(N[C@@H]1c1ccccc1)C(=O)Nc1ccc(Cl)cc12 (some centres undefined),-33.3% (active)
7,CCCCCCCCc1ccc(S(=O)(=O)Nc2ccc(CC)cc2C(=O)O)cc1,98.2%
8,CCC(C)(C)c1ccc(OCCCCN2CCN(c3ccncc3)CC2)cc1,-85% (active)
9,COc1ccc(C(=O)/C=C/c2ccc(Oc3nc(Nc4ccc(F)cc4)nc(N(C)C)n3)c(OC)c2)cc1,79%
10,S=c1c2ccccc2nc2n1CCc1c-2[nH]c2ccccc12,54.2%
11,CCOC(=O)COc1c(OC)c(OC)cc2oc(-c3cccc(C(=O)Nc4ccc(Cl)cc4)c3)cc(=O)c12,52%

# Test system: MDA-MB-231 breast
# Assay: as above
# Conditions: 10 µM unless noted
row,Compound,growth
1,C/C(=N\N=C1/C(=O)Nc2ccc(Cl)cc21)c1ccc2c(c1)Nc1ccccc1S2,-2.47% (active)
2,CCCSc1nc(NCCc2c[nH]c3ccccc23)c(C#N)c(-c2ccc(F)cc2)n1,29.2%
3,COc1cc(C2CC(c3cc(OC)c(OC)c(OC)c3)=NN2C(C)=O)ccc1OCc1ccccc1 (centres undefined),64%
4,Cc1cc2c(cc1Cl)C(=O)/C(=C/c1ccccc1)O2,-36.5% (active)
5,COc1ccc2[nH]cc(-c3nc(N)nnc3-c3cn(C)c4ncccc34)c2c1,43.4%
6,Cc1ccc(C(=O)CSc2nc3ccc(F)cc3c(=O)n2-c2ccc(Cl)cc2)cc1,13.7%
7,CCCCSc1nc(NCCc2c[nH]c3ccccc23)c(C#N)c(-c2ccccc2)n1,18.3%
8,Cn1cc(-c2nc(N)nnc2-c2c[nH]c3ccc(Br)cc23)c2cccnc21,63.1%
9,CN(C)CCOc1ccc(C(=O)C2[C@H](c3ccc(Cl)cc3)[C@@H](c3ccccc3)NC23C(=O)Nc2ccc(Br)cc23)cc1 (some centres undefined),-20.5% (active)
10,CN1CCN(/C(=N\c2sc(-c3ccccc3)nc2-c2ccccc2)c2ccccc2)CC1,77.9%
11,CCCSc1nc(NCCc2c[nH]c3ccccc23)c(C#N)c(-c2ccccc2)n1,40.6%
12,CCN(CC)c1ccnc(CNCCSC(c2ccccc2)(c2ccccc2)c2ccc(OC)cc2)c1,-45.5% (active)
13,COc1cc2oc(-c3cccc(C(=O)Nc4cccc([N+](=O)[O-])c4)c3)cc(=O)c2c(OC)c1OC,11.5%
14,O=C(COc1ccc(NC(=O)Nc2ccc(Cl)c(Cl)c2)cc1)N=Nc1c(O)[nH]c2ccc([N+](=O)[O-])cc12,37%
15,COc1cc(-c2nc3cc(Cl)c(Cl)cc3[nH]2)ccc1OCc1nnc(-c2cccs2)o1,17.9%
16,CCCCCCCCc1ccc(C(=O)Nc2ccc(C)cc2C(=O)O)cc1C,98.1%
17,CCOP(=O)(OCCCl)c1nc(-c2ccc(C)cc2)oc1NCc1ccccc1 (centres undefined),65.1%
18,NS(=O)(=O)c1ccc(N=Nc2c(O)n(CC(=O)Nc3ccccc3)c3ccccc23)cc1,-9.74% (active)
19,CC1(C)CC[C@]2(C(=O)Nc3ccccc3)CC[C@]3(C)C(=CCC4[C@@]5(C)C[C@@H](O)[C@H](O)[C@@](C)(CO)C5CC[C@]43C)C2C1 (some centres undefined),53.5%
20,COc1ccccc1C(=O)NN1C(=O)/C(=C/C2=Cc3ccccc3OC2)SC1=S,102%
21,COc1ccc(NC(=O)[C@H](CO)NC(=O)OC(C)(C)C)cc1C(=O)Nc1cccc(C2CC(=O)c3c(cc(OC)c(OC)c3OC)O2)c1 (some centres undefined),41.9%
22,COc1ccc(C2(SCCNCc3cc(N(C)C)ccn3)c3ccccc3C=Cc3ccccc32)cc1,-29.2% (active)
23,COc1ccc2[nH]c(O)c(N=NC(=O)COc3ccc(NC(=O)Nc4ccccc4)cc3)c2c1,12.9%
